Screens deposited in PubChem by several laboratories.
GDH-TPI counter-1: counter-screen for M. tuberculosis FBA inhibitors: GDH-TPI coupled enzymes; inhibition, % at 4.8 µM; GDH-TPI coupled enzyme counterscreen, NADH absorbance; AID 588335; 360,000 tested, 1.2% active; in the data active = inhibition above about 30%;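 note: 0% = DMSO wells and 100% = wells lacking the enzyme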
RecA intein inh: Mtb RecA intein splicing inhibition | P9WHJ3 | cell-free RecA intein splicing, fluorescence | inhibition, % (no concentration beside the values) | 290,000 tested, 0.75% active | AID 2221; in the data active = inhibition above about 30%;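 note: 0% = vehicle wells and 100% = reference inhibitor control wells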
Target sequence (P9WHJ3 whole entry, looked up): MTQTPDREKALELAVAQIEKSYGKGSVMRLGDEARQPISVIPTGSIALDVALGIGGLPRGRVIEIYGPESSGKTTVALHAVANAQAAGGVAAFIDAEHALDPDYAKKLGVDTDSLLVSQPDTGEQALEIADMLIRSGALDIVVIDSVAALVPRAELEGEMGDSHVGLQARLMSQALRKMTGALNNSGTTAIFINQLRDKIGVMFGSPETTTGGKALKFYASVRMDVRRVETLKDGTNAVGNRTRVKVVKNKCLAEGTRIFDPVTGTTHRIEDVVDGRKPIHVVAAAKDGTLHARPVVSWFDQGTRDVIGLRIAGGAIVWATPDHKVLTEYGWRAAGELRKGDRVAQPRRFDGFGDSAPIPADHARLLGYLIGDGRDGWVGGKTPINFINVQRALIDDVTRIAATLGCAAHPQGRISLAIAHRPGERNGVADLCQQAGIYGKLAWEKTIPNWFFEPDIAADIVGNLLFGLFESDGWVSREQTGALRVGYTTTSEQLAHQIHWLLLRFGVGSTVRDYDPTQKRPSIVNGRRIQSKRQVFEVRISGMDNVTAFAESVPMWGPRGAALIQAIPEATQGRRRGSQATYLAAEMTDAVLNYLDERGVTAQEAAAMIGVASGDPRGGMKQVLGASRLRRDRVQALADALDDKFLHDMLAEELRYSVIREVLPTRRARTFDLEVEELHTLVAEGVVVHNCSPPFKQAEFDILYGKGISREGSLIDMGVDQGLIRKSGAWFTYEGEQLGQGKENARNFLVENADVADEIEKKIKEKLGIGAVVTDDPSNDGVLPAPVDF
Mtb FBA inh: Mtb fructose-bisphosphate aldolase inhibition. P9WQA3. purified M. tuberculosis FBA, fluorescence read-out. inhibition, % at 1 µM. 360,000 tested, 2.3% active;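 note: 0% = vehicle and 100% = reference inhibitor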
CCHFV vOTU inh: blocks the CCHF virus ovarian tumor domain protease; CCHFV vOTU protease, Pep-AMC fluorescence; inhibition, % at 11.5 µM; 370,000 tested, 0.55% active; AID 651958; in the data active = inhibition above about 30%; note: 0% = vehicle wells with enzyme and 100% = no enzyme wells
Mtb betalactam: beta-lactam sensitization of Mtb H37Rv; M. tuberculosis H37Rv growth with meropenem, percent inhibition; inhibition, % at 25 µM; 330,000 tested, 0.27% active; AID 434955; call rule not given here;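 note: growth measured after seven days incubation then overnight dye step; 0% = bacteria only wells and 100% = bacteria with antibiotic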
Mtb FBA inh conf: Mtb FBA inhibition, confirmed; shares compounds with Mtb FBA inh; AID 651616; inhibition, % at 1 µM; purified M. tuberculosis FBA, fluorescence read-out; 5,600 tested, 78% active;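 note: 0% = vehicle wells and 100% = reference inhibitor wells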
GDH-TPI counter-2: counter-screen for M. tuberculosis FBA inhibitors: GDH-TPI coupled enzyme inhibition; shares compounds with Mtb FBA inh; GDH-TPI coupled enzyme counterscreen, fluorescence; inhibition, % at 1 µM; 5,600 tested, 81% active; in the data active = inhibition above about 10%
* hit, by the source's call; · = not tested or not shown; + = active, no number. Hits are enriched below; roughly 4.2% of the tested compounds scored in any of these assays. Cut-off read from the data, not from the text of the source, unless noted: active = inhibition above about 27%; inactive = the rest.

SMILES | GDH-TPI counter-1 | RecA intein inh | Mtb FBA inh | CCHFV vOTU inh | Mtb betalactam | Mtb FBA inh conf | GDH-TPI counter-2
CCCCn1c(NC(C)=O)c(C#N)c2nc3ccccc3nc21 | 11 | -350 | 59* | -128 | 0 | 96* | 77*
COc1ccc(C2=NN3C(C2)c2ccccc2OC3c2cccs2)cc1 (stereo not given) | 4 | 6 | 60* | -59 | -1 | 28* | 23*
Cc1cc(=O)oc2cc3c(cc12)OCCO3 | 8 | 1 | 62* | -78 | -1 | 196* | 162*
C=CCSc1nnc(-c2sc(-c3ccccc3)nc2C)n1C | 13 | -4 | 64* | -23 | -14 | 2 | -4
Cc1cc(-c2ccccc2)c(C#N)c(N)n1 | 5 | -11 | 18 | -19 | 3 | · | ·
O=[N+]([O-])c1ccc(-c2ccc(/C=N/O)o2)cc1 | 5 | 4 | -9 | 15 | 87 | · | ·
O=C(NCC(O)CO)c1ccc2[nH]c3ccccc3c2c1 (stereo not given) | -3 | 0 | 63* | -13 | -5 | 135* | 108*
CN(C)CCNC(=O)c1cccc(-c2cccc3nncn23)c1 | 0 | · | 71* | -7 | · | 134* | 88*
COc1ccc(-c2nnc(-c3cccnc3)o2)cc1 | -3 | -2 | 83* | -8 | -5 | 154* | 126*
COc1ccc2[nH]c(C(=O)NCCCN3CCCC3=O)c(C)c2c1 | -1 | -6 | 58* | -5 | 3 | -5 | -2
CNC(=O)CSc1nc(N)c2c3c(sc2n1)CCC3 | 11 | -3 | 3 | -6 | 7 | · | ·
CC(COc1cccc(Br)c1)CN1CCC(C(O)(c2ccccc2)c2ccccc2)CC1 (stereo not given) | · | · | · | 8 | · | · | ·
COc1ccc(OCCOc2ccc(S(=O)(=O)N3CCCC3)cc2[N+](=O)[O-])cc1 | 0 | · | -1 | -6 | 1 | · | ·
CCn1c(CC(=O)Nc2ccccc2F)nnc1SCC(=O)Nc1nncs1 | -1 | 6 | 1 | -20 | 3 | · | ·
Cc1cccc(-c2cc3nc(C)cc(N4CC(C)CC(C)C4)n3n2)c1 (stereo not given) | 10 | · | 67* | 7 | 9 | 56* | 30*
Cc1cc(C)c2c(N)c(C(=O)NN3CC(=O)N(c4ccccc4F)CC3=O)sc2n1 | 3 | -27 | 62* | -65 | -5 | 104* | 87*
O=C(CSc1nc2ccccc2n1Cc1ccccc1Cl)N/N=C\c1cccc(Oc2ccccc2)c1 | · | · | · | 7 | · | · | ·
Cn1c(=O)nc2n(Cc3ccccc3)c3ccccc3cc-2c1=O | 7 | -73 | 85* | -63 | 2 | 72* | 52*
CC(=O)Nc1ncnc2c1c(-c1ccc(Cl)cc1)nn2C(C)(C)C | -8 | 1 | 50* | -35 | 5 | 81* | 75*
CCCCNC(=O)CNC(=O)c1nn(-c2ccc(OC)c(OC)c2)c(=O)c2ccccc12 | 1 | · | -2 | 4 | · | · | ·
COC(=O)C12CCc3cc(OC)ccc3C1=CC(=O)C2 (stereo not given) | 34* | · | 95* | -72 | · | 95* | 94*
O=C(CCc1ccccc1)N1Cc2cc(-c3cccc(F)c3)ccc2-n2nncc2C1 | · | · | 4 | 8 | · | · | ·
COC(=O)c1ccc(/C=C(\C#N)C(=O)NC(C)c2ccccc2)cc1 (stereo not given) | 2 | 17 | -3 | 6 | 99 | · | ·
N#Cc1c(N)n(CCNC(=O)c2ccccc2)c2nc3ccccc3nc12 | 0 | -70 | 98* | -213 | 3 | + | +
CCCn1c(CCC(=O)O)ccc1-c1cccs1 | 10 | -28 | 35* | -5 | 61 | 98* | 84*
SMILES | GDH-TPI counter-1 | RecA intein inh | Mtb FBA inh | CCHFV vOTU inh | Mtb betalactam | Mtb FBA inh conf | GDH-TPI counter-2
CCc1ccccc1N=Cc1c(C)c(C#N)c2[nH]c3ccccc3n2c1=O | 15 | · | 6 | -10 | · | · | ·
Cc1ccc(-n2nc(C)c3c(C)c(CCC(=O)O)c(C)nc32)cc1 | 2 | -4 | 68* | -25 | 3 | 184* | 117*
COC(=O)[C@]12C=CCN1[C@H](c1ccc(C(F)(F)F)cc1)c1c(c3ccccc3n1S(=O)(=O)c1ccc(C)cc1)C2 | · | · | · | 15 | · | · | ·
CCOC(=O)c1c(CSC(=N)N)n(-c2ccc(Br)cc2)c2cc(Br)c(OC(C)=O)cc12 | 12 | · | 0 | -3 | · | · | ·
C=CCOc1ccc(CNc2ccc3[nH]c(=O)[nH]c3c2)cc1OC | 15 | · | 85* | -46 | · | 114* | 88*
Cc1ccc(S(=O)(=O)C(C#N)c2nc3ccccc3nc2OCCO)cc1 (stereo not given) | 14 | -14 | 5 | 9 | 6 | · | ·
Cn1c(=O)c2cc(NC(=O)Cc3ccccc3F)ccc2n1C/C=C/c1ccccc1 | 9 | · | 62* | -33 | · | + | +
COC(=O)C1CN(Cc2ccccc2)CCS(=O)(=O)N1Cc1ccccc1 (stereo not given) | · | · | · | 4 | · | · | ·
Cc1ccc(O)c(-c2cc3ccccc3[nH]2)c1 | 16 | 26 | 52* | -41 | 1 | 71* | 45*
Cc1cc(=O)oc2c(C)c(OCC(=O)N3CCC(C(=O)O)CC3)ccc12 | 17 | 4 | 49* | -20 | 4 | 18 | 15*
CC1(C)Cc2c(C#N)c(N3CCN(C(=O)c4ccccc4)CC3)nc(Cc3ccccc3)c2CO1 | 4 | 15 | 2 | 13 | 75 | · | ·
CN(C)c1nc(-c2cccs2)cc(C(F)(F)F)c1C#N | 17 | -16 | 35* | -23 | 8 | 0 | -4
O=C(O)CCc1nn2cc(-c3ccccc3)nc2[nH]c1=O | 18 | -138 | 45* | -55 | -9 | 113* | 92*
N=c1c(C(=O)NCc2ccco2)cc2c(=O)n3ccccc3nc2n1Cc1ccc(Cl)cc1 | 13 | -94 | 44* | -41 | 18 | 113* | 87*
O=C(Nc1ccccc1)C1Cc2c(-c3ccc4c(c3)OCO4)ccnc2O1 (stereo not given) | 7 | · | 46* | -4 | · | 143* | 146*
COc1ccc(-c2cc(-c3nnc(SCc4cccc5ccccc45)n3N)[nH]n2)cc1 | · | · | · | 16 | · | · | ·
CCC/C(=C1/c2ccccc2C(=O)N1c1ccccc1)c1ccc(C=O)o1 | · | · | · | 1 | · | · | ·
C=CCOC(=O)COc1ccc2c(C)c(C)c(=O)oc2c1 | 23 | 1 | 68* | -24 | 97 | 25 | 28*
Clc1ccc(CNCCc2ccc3c(c2)OCO3)cc1 | -12 | 1 | 1 | 6 | 4 | · | ·
Cc1ccc(C)c(Oc2coc3cc(O)ccc3c2=O)c1 | 20 | -1 | 38* | -57 | -7 | 128* | 104*
Cc1ccc(Nc2cc(C)nn2-c2nc(C)cc(C)n2)cc1 | 4 | 4 | 1 | 22 | 97 | · | ·
CC(=O)c1ccc([C@H](O)[C@@H](C(=O)N(C)c2ccccc2)C2CC2)cc1 | · | · | · | 3 | · | · | ·
CN(Cc1c(F)cccc1Cl)C(=O)CNC(=O)c1cccs1 | 0 | · | 3 | 0 | -1 | · | ·
CCN(Cc1cn(CC2CCCCC2)nn1)S(=O)(=O)c1ccccc1Br | · | · | · | 9 | · | · | ·
